# Screening results deposited in PubChem by National Center for Advancing Translational Sciences (NCATS).
# Only some compounds are listed: those with a hit (about 1.1% of all), similar ones and a draw of the others.
# AmpC detergent = inhibitors of E. coli AmpC beta-lactamase with detergent; P00811; AmpC hydrolysis of nitrocefin, absorbance 480 nm, 0.01% Triton; Potency, µM (top dose mostly 114 µM), for the others: at the highest dose activity change, negative = inhibition, usual class: inhibitors; actives 0.041% (n = 370,000);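 note: 0% = no-compound wells and -100% = no-enzyme wells; nearly all actives have a fitted effect of over 25% in size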
# Target sequence (P00811 whole entry, looked up): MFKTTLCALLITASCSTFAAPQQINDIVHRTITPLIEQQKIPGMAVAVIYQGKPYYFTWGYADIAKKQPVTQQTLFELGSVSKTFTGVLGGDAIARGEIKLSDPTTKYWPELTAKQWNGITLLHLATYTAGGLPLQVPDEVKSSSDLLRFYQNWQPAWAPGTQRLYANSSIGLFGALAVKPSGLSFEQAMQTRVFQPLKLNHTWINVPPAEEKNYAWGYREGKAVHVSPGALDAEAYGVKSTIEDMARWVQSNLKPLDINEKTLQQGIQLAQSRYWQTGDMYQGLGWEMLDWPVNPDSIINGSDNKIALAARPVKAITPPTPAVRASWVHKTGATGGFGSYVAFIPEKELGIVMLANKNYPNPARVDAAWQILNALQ
#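 AmpC (5.3 nM in the dispensed reagent) in 20 mM phosphate pH 7.0 with 0.01% (detergent screen) or 0.0001% Triton X-100 was preincubated with compounds for 15 min at room temperature. Nitrocefin was then added from an 800 uM solution, and hydrolysis was followed at 480 nm.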
# AmpC no deterg = inhibitors of E. coli AmpC beta-lactamase without detergent; AmpC nitrocefin hydrolysis, absorbance 480 nm, 0.0001% Triton; Potency, µM (titrated, usually from 57.1 µM), without a hit: at the highest dose activity change, negative = inhibition, hits mostly inhibitors; P00811; actives 0.52% (n = 330,000);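 note: plate controls were no compound for no effect and no enzyme for full effect; nearly all actives have a fitted effect of over 20% in size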
#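 20 mM phosphate pH 7.0 + 0.01% (detergent screen) or 0.0001% Triton X-100; 5.3 nM AmpC reagent; cpd preinc 15 min RT; nitrocefin (800 uM stock) to start; A480 q20 s × 4 min; Activity was normalised to no-enzyme and no-compound control wells.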
# Giardia FBPA inh-1 = blocks Giardia fructose-bisphosphate aldolase activity | actives 0.71% (n = 290,000) | AID 2451 | Potency, µM (series often up to 59.6 µM), without a hit: at the top dose activity, negative = inhibition, hits mostly inhibitors | A8B2U2 | purified Giardia FBPA; note: nearly all actives have a fitted effect of over 55% in size
#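 Giardia FBPA (40 nM reagent) was preincubated 10 min at RT with compound (up to 57.5 uM final), then substrate plus GAPDH/TPI/NAD/arsenate coupling system with diaphorase/resazurin was added; resorufin fluorescence (525/598 nm) was read after 20 min.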
# AMA1-RON2 inh = disrupts binding of P. falciparum AMA1 to RON2; AlphaScreen AMA1-biotinylated RON2 peptide binding; Potency, µM (series often up to 58.2 µM), inactives show at the top dose activity change, negative = inhibition, hits mostly inhibitors; actives 0.2% (n = 360,000);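 note: 0% = vehicle wells and -100% = peptide control; nearly all actives have a fitted effect of over 45% in size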
#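 AMA1 (3D7) with his tag at 25 nM final met compounds first, then biotinylated RON2 peptide at 25 nM; detection used donor plus acceptor beads, 10 µg/mL apiece, read by AlphaScreen after 30 min at room temperature.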
# Giardia growth = blocks growth of Giardia lamblia trophozoites; Giardia lamblia trophozoite growth inhibition; actives 5% (n = 1,500); shares compounds with Giardia FBPA inh-1; Potency, µM (titrated, usually from 57.5 µM), without a hit: top-dose activity change, negative = inhibition, hits mostly inhibitors;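 note: trophozoites exposed to compound for 48 h at 37 °C; nearly all actives have a fitted effect of over 70% in size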
# Mammalian tox = mammalian cytotoxicity of Giardia aldolase inhibitor hits | shares compounds with Giardia FBPA inh-1 | mammalian cell viability counter-screen, qHTS | Potency, µM (top dose mostly 57.5 µM), without a hit: at the highest dose viability change, negative = toxicity, usual class: inhibitors | actives 4% (n = 1,500) | AID 2786;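 note: Chinese hamster ovary cells used as mammalian cytotoxicity surrogate; viability measured as cellular ATP by luminescence; compound exposure lasted 48 h before reading; nearly all actives have a fitted effect of over 60% in size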
# Giardia FBPA inh-2 = confirmation of Giardia fructose-bisphosphate aldolase inhibitors | purified Giardia aldolase enzyme activity, qHTS | shares compounds with Giardia FBPA inh-1 | Potency, µM (series often up to 57.5 µM), without a hit: at the highest dose activity change, negative = inhibition, most hits filed as inhibitors | actives 5% (n = 1,500) | AID 2787; note: nearly all actives have a fitted effect of over 45% in size
# Rabbit FBPA inh = selectivity test for Giardia aldolase inhibitors: rabbit aldolase. shares compounds with Giardia FBPA inh-1. Rabbit muscle FBPA enzyme inhibition, selectivity counter-screen. Potency, µM (doses to about 57.5 µM), for inactives: top-dose activity, negative = inhibition, hits mostly inhibitors. actives 4% (n = 1,500); note: nearly all actives have a fitted effect of over 60% in size
# Target sequence (P00883 whole entry, looked up): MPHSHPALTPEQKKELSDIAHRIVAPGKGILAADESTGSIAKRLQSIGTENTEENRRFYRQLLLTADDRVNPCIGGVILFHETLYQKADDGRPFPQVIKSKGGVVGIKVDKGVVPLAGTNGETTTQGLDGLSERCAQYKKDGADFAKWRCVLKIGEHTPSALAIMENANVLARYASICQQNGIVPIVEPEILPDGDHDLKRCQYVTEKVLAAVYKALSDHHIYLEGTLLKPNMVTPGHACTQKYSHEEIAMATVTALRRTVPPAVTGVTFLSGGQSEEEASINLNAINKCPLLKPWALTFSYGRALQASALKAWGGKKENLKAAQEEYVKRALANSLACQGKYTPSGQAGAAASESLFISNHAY
# GAPDH counter = counter-screen for Giardia aldolase inhibitors: GAPDH coupling enzyme; Potency, µM (series often up to 57.5 µM), inactives show top-dose activity change, negative = inhibition, hits mostly inhibitors; shares compounds with Giardia FBPA inh-1; GAPDH coupling enzyme counterscreen, biochemical, qHTS; AID 2795; actives 6% (n = 1,500); note: nearly all actives have a fitted effect of over 55% in size
# * marks the source's active call; other numbers are inactive results; u = inconclusive; x = not tested or not shown; [ ] = remark or other dose. Calls come from the whole dose curve; as a rule, active = well fitted curve in the direction sought with a large enough effect; inconclusive = small, poorly fitted or top-dose-only effect, or another doubt; inactive = no such curve, though single readings can be large; an effect the other way counts as inactive or inconclusive. Unless noted, % is set by controls: 0 for no effect and ±100 for the full control effect; potency is the fitted concentration of half-maximal effect.
SMILES,AmpC detergent,AmpC no deterg,Giardia FBPA inh-1,AMA1-RON2 inh,Giardia growth,Mammalian tox,Giardia FBPA inh-2,Rabbit FBPA inh,GAPDH counter
NNC(=S)NC1CCS(=O)(=O)C1 (centres undefined),2%,-12%,18µM*,53%,29%,11%,-3%,12%,2%
O=C(NCc1ccc(Cl)nc1)c1ccc2nc([C@@H]3O[C@H](CO)[C@H](O)[C@H](O)[C@H]3O)[nH]c2c1,x,x,x,2%,x,x,x,x,x
COc1ccc(CN2CCN(CCCc3ccccc3)CC2)c(OC)c1,-6%,-16%,16µM*,x,8%,-14%,-1%,5%,13%
CN(C)C(=O)C[C@@H]1CC[C@@H](NC(=O)C2CCC2)[C@@H](CO)O1,x,x,x,-5%,x,x,x,x,x
O=C(Cn1c(-c2cccs2)cc2cc(Cl)ccc21)N1CCCCC1,-1%,x,x,x,x,x,x,x,x
COc1ccc(NC(=S)N(CCCN2CCC(C)CC2)Cc2cccs2)cc1Cl,4%,-13%,16µM*,-29%,17%[10.4 µM],-2%,-6%,-1%,12%
CC1=NN(c2ccccc2)C(=O)/C1=C/c1cccc(C)c1,1%,-18%,-4%,-24%,x,x,x,x,x
O=C(COC(=O)c1ccc(CO)cc1)Nc1ccc2ccccc2c1,-18%,-9%,x,-1%,x,x,x,x,x
COc1ccc(OC)c(NC(=O)CN(C)CC(=O)Nc2ccccc2Br)c1,-11%,-6%[11.4 µM],18µM*,40%,-14%,8%,-4%,7%,6%
CCN(CC)c1ccc(S(=O)(=O)N2CCOCC2)cc1NC(=O)CN1CCN(Cc2ccccc2)CC1,4%,210%,20µM*,-24%,-22%,-8%,-3%,-5%,5%
Cc1[nH]c2ccccc2c1/C=N/Nc1nc2ccccc2[nH]1,19%,-28%,18µM*,-37%,-4%[10.4 µM],-20%,-10%,-6%,-2%
Cc1ccc(S(=O)(=O)/N=C2\C=C(NS(=O)(=O)c3ccccc3)C(=O)c3ccccc32)c(C)c1,x,x,x,-8%,x,x,x,x,x
CN(C)CCCNCC(=O)c1c(-c2ccccc2)n(C)c2ccccc12,u,9%,14µM*,u,9%,-3%,3%,-1%,5%
COC(=O)[C@]12CCCCC=C1N(Cc1cccc3ccccc13)C(=O)[C@H](CC(=O)NCc1ccc(OC)c(OC)c1)C2,x,x,x,-1%,x,x,x,x,x
Cc1cccc(Cc2cnc(N3C(=N)SC(C)C3=O)s2)c1 (centres undefined),7%,-27%,13µM*,26%,13µM*,8%,7%,1%,4%
CCc1cc(=O)oc2cc(C)c(CN3CCCCC3)c(O)c12,u,-21%,-18%,1%,x,x,x,x,x
O=C1NC(C(=O)O)=CC(c2ccc([N+](=O)[O-])cc2)N1 (centres undefined),-1%,-13%,18µM*,84%,25%,20%,-10%,-12%,1%
CCN(CC)c1ccc2c(C)c(Cl)c(=O)oc2c1,-3%,3%,18µM*,191%,-3%,-1%,-1%,9%,-2%
O=C1OC(c2ccccc2)/C(=C(/O)c2ccccc2)C1=O (centres undefined),1%,-17%,6%,5%,x,x,x,x,x
Cc1ccc(C)c(OCCOCCN2CC(C)OC(C)C2)c1C (centres undefined),1%,61%,18µM*,-14%,-2%[10.4 µM],-1%,6%,5%,0%
CCC1CCCCN1S(=O)(=O)c1ccc(C(=O)Nc2nnc(C3CC3)o2)cc1 (centres undefined),-8%,-36%,25µM*,47%,11%[10.4 µM],-16%,6%,13%,7%
CC(OC(=O)c1ccc(NC(=O)CC#N)cc1)C(=O)Nc1nc(-c2ccccc2)cs1 (centres undefined),u,-49%,x,-2%,x,x,x,x,x
O=C(OCc1cc(=O)n2c(n1)sc1ccccc12)c1cccc(O)c1,-2%,-38%,-1%,-10%,x,x,x,x,x
COc1ccc(OC)c(NC(=O)C2C3CCC(C3=C(C)C)C2C(=O)O)c1 (centres undefined),-4%,-2%,3.5µM*,-3%,-8%[38.3 µM],-6%,u,u,u
CCOC(=O)CCC(=O)N1CCOCCN(C(=O)CCC(=O)OCC)CCOCC1,-9%,-10%,9%,-4%,x,x,x,x,x
SMILES,AmpC detergent,AmpC no deterg,Giardia FBPA inh-1,AMA1-RON2 inh,Giardia growth,Mammalian tox,Giardia FBPA inh-2,Rabbit FBPA inh,GAPDH counter
CCn1c(SCC(=O)N=Nc2c(O)[nH]c3ccccc23)nnc1-c1ccc(C(C)(C)C)cc1,1%,-2%,0%,x,x,x,x,x,x
Cc1ccc(C2=NC3(CCCCC3)NC2=S)cc1,-13%,-22%,3%,24%,x,x,x,x,x
N#Cc1ccccc1NC(=S)NC(=O)c1cccs1,-12%,-20%,10µM*,103%,u,-13%,u,u,u
NC1=C(O)C(=O)C(c2ccccc2)O1 (centres undefined),-8%,-20%,16µM*,-4%,6%[10.4 µM],5%,-24%,-13%,-22%
CC(=O)c1c2c3c(cccc3n(C)c1=O)C(=O)c1ccccc1-2,-4%,-18%,0%,-10%,x,x,x,x,x
Oc1ccc(C2C(c3ccccc3)=NN=C(c3ccccc3F)N2O)c(O)c1 (centres undefined),u,u,-7%,9%,x,x,x,x,x
CC(=O)NC(c1ccccc1)c1nc(-c2ccccc2)cs1 (centres undefined),x,x,x,-2%,x,x,x,x,x
O=c1cnnc(N/N=C/C2CC=CCC2)[nH]1 (centres undefined),3%,-11%,20µM*,-4%,u,17%,5%,13%,5%
CCc1c(C)c2ccc3c(c2oc1=O)CN(Cc1ccccc1)CO3,5%,x,x,x,x,x,x,x,x
NC(=O)CN(C/C=C/c1ccccc1)C/C=C/c1ccccc1,-11%,23%,28µM*,-29%,-11%,3%,-1%,2%,6%
CC(C)CNS(=O)(=O)c1ccc(CCC(=O)N2CCCC2)cc1,7%,4%,1%,24%,x,x,x,x,x
CCNc1nc(NC(C)C)nc(NS(=O)(=O)c2ccc(C)cc2)n1,u,-37%,28µM*,-3%,-20%,-2%,u,u,40µM*
CC1(C(=O)NC2CCCCCC2)CCN1C(=O)Cc1ccc(-c2ccccc2)cc1 (centres undefined),x,x,x,-3%,x,x,x,x,x
O=C(Nc1ccc(Oc2ccc(Br)cc2)cc1)C1=CC=CN2CCS(=O)(=O)N=C12,0%,-7%,x,4%,x,x,x,x,x
CCc1nnc(N/N=C/c2c(C)[nH]c3ccccc23)n1N,1%,-27%,18µM*,11%,17%,0%,u,u,-24%
